The values that follow come from PubChem BioAssay AID1851 (National Center for Advancing Translational Sciences (NCATS), 2009).

In general, AC50 refers to the concentration at which the activity in the assay is half-maximal.

The structures appear in SMILES notation. Hit rate of the full screen: of about 16,000 compounds, about 2,600 (16%) were called active. Inconclusive results (about 20%) are left out. Only a sample is shown. Values without a mark were called inactive. The call rests on the fitted dose curve; in most records, active means well fitted curve in the direction sought with a large enough effect; inconclusive means small, poorly fitted or top-dose-only effect, or effect the other way; inactive means no such curve, though single readings can be large or run the other way.
On the % scale 0 is the no-effect control and ±100 the full control effect.

The target in the experiment is Cytochrome P450 2D6 (Homo sapiens) (UniProt P10635). The experiment is described as follows: Cytochrome panel assay with activity outcomes. As to conditions: recombinant CYP, pro-luciferin dealkylation, luminescence, p450-cyp2d6; series mostly up to 57.1 µM; activity, negative = inhibition: at the top concentration.
Chain of Cytochrome P450 2D6 (Homo sapiens) (P10635 whole entry, looked up): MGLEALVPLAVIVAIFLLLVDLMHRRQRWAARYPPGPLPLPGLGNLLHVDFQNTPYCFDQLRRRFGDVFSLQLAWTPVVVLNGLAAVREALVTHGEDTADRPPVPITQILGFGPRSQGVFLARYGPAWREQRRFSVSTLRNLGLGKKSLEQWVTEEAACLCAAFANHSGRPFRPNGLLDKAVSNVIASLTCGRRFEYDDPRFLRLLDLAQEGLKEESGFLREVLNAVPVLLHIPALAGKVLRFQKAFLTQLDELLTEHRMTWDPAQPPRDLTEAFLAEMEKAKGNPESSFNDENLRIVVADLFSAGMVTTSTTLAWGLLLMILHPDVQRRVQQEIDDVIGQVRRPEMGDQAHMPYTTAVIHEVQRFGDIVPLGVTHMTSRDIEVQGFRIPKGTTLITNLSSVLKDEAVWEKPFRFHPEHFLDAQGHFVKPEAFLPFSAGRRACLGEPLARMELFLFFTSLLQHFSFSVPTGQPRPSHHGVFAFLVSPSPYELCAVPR
Turning to `NC(N)=N[C@@H]1C(O)[C@H](N=C(N)N)[C@@H](O)C(O)[C@H]1O` (stereo not given in full), the activity, negative = inhibition is 4.19% [at 11.4 µM]. Same read-out and setting: under `O=C(NNC(=O)c1cc2cc3ccccc3nc2s1)c1cccc(C(F)(F)F)c1` stands 5.7%; under `O=C1c2ccccc2C(=O)N1CC(=O)N1c2ccccc2CCc2ccccc21`, -0.19%; under `Cc1ccc(CSc2nnc(-c3ccncc3)n2CC2CCCO2)cc1` (stereo not given), -4.47%.

With `O=C1CC(c2ccccc2)Cc2nc(N3CCc4ccccc4C3)ncc21` (stereo not given), the “activity, negative = inhibition” value is -15.2%. Consider `CCOc1cc(/C=C2/C(=N)N3C=CSC3=NC2=O)ccc1OCCCOc1ccccc1C`, for which the “activity, negative = inhibition” value was 1.57%. On to `CCCCC(=O)Nc1nnc(SCC(=O)NC2CCCC2)s1`, for which the “activity, negative = inhibition” value was 8.09%. On the same count and under the same terms, under `CC(C)(C)c1nc(SCC(=O)Nc2ccc3c(c2)OCCO3)c2ccccc2n1` stands -16.2%; under `COc1ccc(Oc2ncc3nc(CCc4ccccc4)c(=O)n(C)c3n2)cc1`, 0.402%. With `CN(C)Cc1ccccc1-c1ccc2ncnc(N(C)Cc3ccco3)c2c1`, the AC50 was 2 µM (active). Still for that read-out and setting: with `COc1ccccc1-c1cncnc1NCc1cccs1` the figure was 15.8 µM (active). Regarding `C[C@H]1C[C@@H]2[C@H]3CCC4=CC(=O)C=C[C@@]4(C)[C@@]3(Cl)[C@@H](O)C[C@]2(C)[C@]1(OC(=O)c1ccco1)C(=O)CCl`, the half-maximal activity concentration (AC50) is 3.98 µM (active).

As for `Cc1cccc(NC(=O)c2ccc([N+](=O)[O-])o2)n1`, the “activity, negative = inhibition” value was -26.8%. Take `Oc1ccc(Cn2c(-c3ccc(O)cc3)nc3ccccc32)cc1`: the activity, negative = inhibition is 1.43% [at 11.4 µM]. Take `COC(=O)CCC(=O)NNC(=O)c1ccc(Br)cc1`: the “activity, negative = inhibition” value was -11.4%. Still for that read-out and setting: with `CCc1c(C(=O)O)[nH]c2ccc(Br)cc12` the figure was 6.47%. Still for that read-out and setting: under `C=C(C)COc1ccc2c(c1)CCC1C2CC[C@]2(C)C(=O)/C(=N/O)CC12` (stereo not given in full) stands 14.1% [at 11.4 µM]; under `CC(C)(C)N1C(=O)[C@@H]2[C@H]3C(=CC[C@H]2C1=O)C(=O)[C@H]1O[C@H]1[C@H]3O`, 11.6% [at 11.4 µM]; under `CN1CCc2c(c3c(n2C)CCN(C)[C@H]3c2ccccc2F)[C@@H]1c1ccccc1F`, 5.51%. For the compound `NCCCCCCNS(=O)(=O)c1cccc2ccccc12`, the “activity, negative = inhibition” value is 3.26%. As to `Cc1ccccc1-c1nc(N(C)Cc2ccco2)c2ccccc2n1`, the concentration at half-maximal activity (AC50) is 3.16 µM (active).

For `Oc1ccc(Cn2cc[nH]c2=S)cc1`, the “activity, negative = inhibition” value was -3.56%. Regarding `CC1CCCN(C/C=C/c2ccccc2[N+](=O)[O-])C1` (stereo not given), the AC50 was 1 µM (active). In the case of `COC(=O)[C@@]1(Cc2ccccc2)[C@H]2c3cc(C(=O)N4CCCC4)n(Cc4ccc(S(C)(=O)=O)cc4)c3C[C@H]2CN1C(=O)c1ccccc1`, the “activity, negative = inhibition” value was -14.3%. The same measure, in the same setting: with `Nc1nc(-c2ccc3ccccc3c2)cc(-c2cc(-c3ccc4ccccc4c3)nc(N)n2)n1` the figure was 1.49% [at 11.4 µM]; with `CSc1nc(C)cc(Nc2ccc(O)c(CN3CCOCC3)c2)n1`, -3.84% [at 11.4 µM]. Still for that read-out and setting: with `COc1cccc(-c2nnc3sc(-c4ccc(C)cc4)nn23)c1` the figure was -3.08%. As for `COc1ccc(C(=O)N2CCC[C@@]3(CCN(Cc4ccccc4)C3)C2)cc1`, the AC50 is 7.94 µM (active). Regarding `O=C(/C=C/c1ccc(Cl)cc1)NCCN1CCOCC1`, the “activity, negative = inhibition” value is -7.23%. On the same count and under the same terms, under `COc1cccc(-c2csc(N3CCN(CC(=O)NNC(=O)c4ccc(Cl)cc4)CC3)n2)c1` stands -17.2%.

As to `COc1ccc(/C(O)=C2/C(=O)C(=O)N(Cc3cccnc3)C2c2ccco2)cc1OC` (stereo not given), the “activity, negative = inhibition” value was -4.18%. Still for that read-out and setting: under `COc1cccc([C@H](O)Cn2cc(-c3cccc(CON=C(C)C)c3)nn2)c1` stands -1.23% [at 11.4 µM]; under `CCCCS(=O)(=O)NC1=NCN(Cc2ccco2)CN1`, -3.88%. Turning to `CN(Cc1cccc2ccccc12)Cc1cccc2ccccc12`, the AC50 was 0.398 µM (active). On the same count and under the same terms, with `COc1ccccc1CNc1ncncc1-c1ccoc1` the figure was 20 µM (active).

For `Cc1cc(NC(=O)CN2C(=O)NC(C)(c3ccc(OC(F)F)cc3)C2=O)no1` (stereo not given), the “activity, negative = inhibition” value was -3.78%. The same measure, in the same setting: under `COc1cc2nncc(SCc3ccc(Cl)c(Cl)c3)c2cc1OC` stands 1.56% [at 11.4 µM].

As to `COc1ccc(CNc2ncncc2-c2ccccc2C(F)(F)F)c(OC)c1`, the AC50 is 0.398 µM (active). For `CON1C(=O)C(=O)N(OC)C(C)(C)C1C` (stereo not given), the “activity, negative = inhibition” value is 3.21%. The same measure, in the same setting: under `CCOC(=O)c1c(-c2ccccc2)nc2ccc(Cl)cn12` stands -16.8%. Same read-out and setting: with `Cc1ccccc1C(=O)NC(NCc1ccco1)C(Cl)(Cl)Cl` (stereo not given) the figure was -0.249%. Still for that read-out and setting: under `CCC1OC23CCCCC2C(C#N)(C(=N)O3)C1(C#N)C#N` (stereo not given) stands 8.79%. On to `CCS(=O)(=O)Nc1ccc(C2=NN(C(=O)c3ccco3)C(c3ccc(C)cc3)C2)cc1` (stereo not given), for which the “activity, negative = inhibition” value was -12.4%. On the same count and under the same terms, with `Cc1ccc(-c2ccc(=O)n(CC(=O)NCCN(C)C)n2)cc1` the figure was -7.07%; with `CCc1ccc(N(C(=O)c2csnn2)C(C(=O)NCc2ccccc2)c2ccco2)cc1` (stereo not given), -29.7%. Still for that read-out and setting: under `COCCn1c(=O)cnc2cnc(Oc3ccc(OC)cc3)nc21` stands -4.11%; under `CC(C)[C@@H](OCc1ccccc1)[C@H](C)/C=N\OC[C@@H](O)[C@@H]1O[C@@H]2OC(C)(C)O[C@@H]2[C@H]1O`, 15.3% [at 11.4 µM]; under `COc1ccc(OC)c(C2N(c3cc(C)on3)C(=O)C3CCCN32)c1` (stereo not given), 21.9%. Same read-out and setting: with `COC(=O)N1CCC2(CC1)CN(C(=O)Nc1ccc(OC)cc1)C2` the figure was -6.61%. For `CC(C)(C)CC(C)(C)c1cc(O)c(O)c(CN2CCCCC2)c1`, the activity, negative = inhibition was -16.1% [at 11.4 µM].
